In all, about 1,500 compounds went through this assay and about 920 (61%) were called active. How the calls were made is not given here. The set was probably picked from earlier hits. The list shows a part of the results. Entries with a potency or affinity are not part of this list.

This experiment can be described thus: Vero 76 cell cytotoxicity, dose response, cytotoxicity control for VEEV inhibitor project (AID 588719). Conditions: Vero 76 cells viability, cytotoxicity counter-screen; series mostly up to 25 µM.
Consider `Cc1ccc([C@H]2C[C@@H](O)[C@H](n3cc(COC(=O)c4ccccc4)nn3)CN2CC2CCCCC2)cc1`, for which the molecule was classed as inactive.

In the case of `COc1ccc(CN(C)[C@H]2C[C@H]3c4[nH]c5ccccc5c4CCN3C[C@H]2[C@H](C)O)cc1`, the result was inactive.

In the case of `CC(=O)Nc1ccc(CCNC(=O)c2ccc3ccccc3c2O)cc1`, the outcome was inactive.

Consider `CCCc1ccc(-c2cc(C(=O)NCCc3ccc(S(N)(=O)=O)cc3)c3ccccc3n2)cc1`, for which the outcome was inactive.

Regarding `CC(C)Oc1ccccc1-c1cc(C(=O)N/N=C/c2cccnc2)c2ccccc2n1`, the call was inactive.

Consider `CCOC(=O)c1ccc(-c2ccc(/C=N/NC(=O)c3cncc(Br)c3)o2)cc1`, for which the molecule was classed as inactive.

As to `Cc1cc(N/N=C/c2ccc3c(c2)OCO3)nc2ccccc12`, the molecule was classed as inactive.

Turning to `CN(C)c1nc(OCCOC(=O)COc2ccc(Cl)cc2Cl)nc(N(C)C)n1`, the molecule was called inactive.

For the molecule `COc1ccc(CCNC(=O)c2cc3c(=O)n4cccc(C)c4nc3n(CCCN3CCOCC3)c2=N)cc1`, the molecule was classed as inactive.

With `O=C(CCNC(=O)c1ccc(Cl)cc1)NC1CCCc2ccccc21` (stereo not drawn), the result was inactive.

As for `CCOc1ccccc1N1CCN(Cc2cn[nH]c2-c2ccc(F)cc2)CC1`, the molecule was called inactive.

For `COc1cccc2sc(N(CCCN(C)C)C(=O)c3ccc(S(=O)(=O)N4CCCc5ccccc54)cc3)nc12`, the outcome was inactive.

With `Cc1nc(SCC(=O)Nc2ccccc2Cl)c2c(C)c(C)sc2n1`, the molecule was classed as inactive.

Consider `CN(C)CC(O)COc1ccc(C(C)(C)c2ccc(OCC(O)CN(C)C)cc2)cc1` (stereo not drawn), for which the molecule was called inactive.

For `Cc1ccc(CCNc2ccc3ccccc3c2)cn1`, the molecule was called inactive.

Regarding `CC(C)Cc1nc2oc3c(NCC(C)O)ncnc3c2c2c1CCCC2` (stereo not drawn), the call was inactive.

For `Cc1cc(C(C)(C)C)cc(C)c1CCNC(=O)c1ccc[n+]([O-])c1`, the call was inactive.

For the molecule `CCN(CC(=O)Nc1ccc(NC(C)=O)cc1)C(=O)c1cc2c(s1)CCCC2`, the molecule was classed as inactive.

On to `CCOC(=O)Cn1c(-c2nonc2NC(=O)c2ccccc2F)nc2ccccc21`, for which the molecule was classed as inactive.

`CCOC(=O)c1ccccc1NC(=O)CSc1nc2ccccc2c(=O)n1CCCN1CCOCC1`: the call was inactive.

As for `S=c1[nH]nc(-c2ccccn2)n1/N=C/c1ccc(-c2ccccc2Cl)o1`, the molecule was called inactive.

For the molecule `COc1ccc(CCNC(=O)c2cc3c(=O)n4ccccc4nc3n(Cc3ccco3)c2=N)cc1OC`, the result was inactive.

As for `CCOc1ccc(CCNC(=O)CCc2nc3ccccc3[nH]2)cc1OCC`, the result was inactive.

As to `COc1ccc([C@H]2C[C@H](n3cc(-c4ccc(F)cc4)nn3)[C@@H](O)CN2C(=O)C2CCCCC2)cc1`, the outcome was inactive.

As for `Fc1ccc(C2c3[nH]c4ccccc4c3CCN2Cc2cccn2-c2ncccn2)cc1` (stereo not drawn), the molecule was called inactive.

On to `COc1ccc(C2c3[nH]c4ccccc4c3CCN2Cc2ccoc2)c(F)c1` (stereo not drawn), for which the molecule was called inactive.

Turning to `O=C(CCNC(=O)c1ccc(Br)cc1)NC1CCCc2ccccc21` (stereo not drawn), the outcome was inactive.

As to `CN1CCC(N(C)S(=O)(=O)c2ccc(NC(=O)COc3ccc(Cl)cc3)cc2)CC1`, the result was inactive.

`CCN1CCN(c2sc(S(C)(=O)=O)nc2S(=O)(=O)c2ccc(C)cc2)CC1`: the molecule was classed as inactive.

For `O=C1[C@H]2[C@@H](c3ccccc3)N[C@]3(CCCN(Cc4ccc(Br)cc4)C3=O)[C@H]2C(=O)N1Cc1ccccc1`, the call was inactive.

Consider `CCOC(=O)NC(C(Cl)(Cl)Cl)S(=O)(=O)c1ccccc1` (stereo not drawn), for which the call was inactive.

For `Nc1ccc2nc(-c3cccc(-c4nc5ccc(N)cc5[nH]4)c3)[nH]c2c1`, the molecule was called inactive.

As to `O=C(COC(=O)Cc1ccc(S(=O)(=O)N2CCOCC2)s1)Nc1ccccc1Cl`, the outcome was inactive.

Consider `O=C(COC(=O)c1ccc(Br)o1)Nc1cccc(S(=O)(=O)N2CCOCC2)c1`, for which the molecule was called inactive.

For `CC1(C)CC2(OC2c2ccccc2[N+](=O)[O-])C(=O)c2ccccc21` (stereo not drawn), the outcome was inactive.

Consider `[O-][n+]1c(/C=C/c2ccccc2)ccc2ccccc21`, for which the call was inactive.

Regarding `CCOC(=O)C(=Cc1ccc(-c2ccsc2C(=O)OC)o1)C(=O)OCC`, the molecule was called inactive.

`CCOC(=O)C(=Cc1ccc(-n2ccnc2)cc1)C(=O)OCC`: the outcome was inactive.

With `O=C(O)C1CCN(C(=O)c2cc(F)cc3c2OCOC3)CC1`, the result was inactive.

On to `Cc1ccc2c(c1)CCCN2S(=O)(=O)c1cccc(C(=O)Nc2ccccc2C(=O)O)c1`, for which the outcome was inactive.

On to `O=C(O)C1CC=CCC1C(=O)Nc1ccc(S(=O)(=O)N2CCCc3ccccc32)cc1` (stereo not drawn), for which the call was inactive.

For the molecule `Cc1cc2c(c(/C=C/C(=O)c3ccccc3)c1)OC1(C=C2)Oc2ccccc2C(=O)N1C` (stereo not drawn), the outcome was inactive.

Take `CN(C)CCNC(=O)c1onc(CSc2ccc(F)c(F)c2)c1C(=O)NCCN(C)C`: the outcome was inactive.

Take `O=C(Oc1ccc2ccccc2c1Cl)N1CCCC1`: the call was inactive.

For `C=CCn1c(SCC(=O)NC23CC4CC(CC(C4)C2)C3)nc(O)cc1=O`, the call was inactive.

For `O=C(NCc1cccnc1)c1ccc(NS(=O)(=O)c2cccc([N+](=O)[O-])c2)cc1`, the molecule was called inactive.

On to `Fc1ccccc1CSc1ncnc2c1ncn2C1CCCO1` (stereo not drawn), for which the outcome was inactive.

In the case of `N#C/C(=C\c1c(Oc2ccccc2Cl)nc2ccccn2c1=O)C(=O)NC1CCS(=O)(=O)C1` (stereo not drawn), the molecule was called inactive.

Consider `COc1cccc2c1C(=O)c1c(O)c3c(c(O)c1C2=O)C[C@@](O)(C(=O)CO)C[C@@H]3OC1CC(N)C(O)C(C)O1` (stereo partly drawn), for which the outcome was inactive.

Turning to `Cc1cccc(CS(=O)(=O)c2ncc(Cl)c(C(=O)Nc3ccc(F)cc3)n2)c1`, the molecule was classed as inactive.

Turning to `c1ccc2c3c([nH]c2c1)C1(CCNCC1)NCC3`, the result was inactive.

Turning to `CC[C@@H](C)[C@H](NC(=O)OC(C)(C)C)c1nnc(S(=O)(=O)Cc2cc(C)ccc2C)o1`, the molecule was classed as inactive.

`CCC(=O)Nc1nnc(SCC(=O)c2ccc3c(c2)Cc2ccccc2-3)s1`: the call was inactive.

For `CC(=O)Nc1nnc(SCC(=O)c2ccc3c(c2)Cc2ccccc2-3)s1`, the call was inactive.

For `CCOC(=O)c1c[nH]n2c(=O)cc(C)nc12`, the molecule was called inactive.

Take `Cc1cc(C)n(-c2nc(N(c3ccccc3)c3ccccc3)nc(-n3nc(C)cc3C)n2)n1`: the result was inactive.

For `O=C(CCS(=O)(=O)c1ccccc1)Nc1nnc(C(F)(F)F)s1`, the molecule was called inactive.

Turning to `Cc1ccc(CSCC(=O)Nc2ccccc2C(=O)O)cc1`, the molecule was classed as inactive.

Turning to `CC(C)CCn1nnnc1CN1CCN(c2ccccc2)CC1`, the molecule was classed as inactive.

As for `C/C=C/c1cc(CN2CCN(c3ccccc3)CC2)c(O)c(OC)c1`, the call was inactive.

Take `CC(=O)OCC1CC(COC(C)=O)C(COC(C)=O)CC1COC(C)=O` (stereo not drawn): the molecule was called inactive.

`S=c1[nH]nc(-c2cccc(Cl)c2)n1/N=C/c1ccc(-c2ccccc2Br)o1`: the call was inactive.

Consider `CCN1CCC(CNCc2cn(-c3ccc(OC)cc3)nc2-c2ccccc2Cl)C1` (stereo not drawn), for which the outcome was inactive.

Regarding `Nc1ncnc(N2CCOCC2)n1`, the molecule was classed as inactive.

Turning to `O=C(COC(=O)c1ccc(O)cc1O)Nc1ccc2ccccc2c1`, the molecule was called inactive.

In the case of `CCOC(=O)C1(CCC(=O)OCc2ccccc2)CCCCC1=O` (stereo not drawn), the molecule was classed as inactive.

Regarding `CCC(CC)N1CCN(Cc2nc3ccc([N+](=O)[O-])cc3c(=O)n2-c2ccccc2F)CC1`, the molecule was called inactive.

Regarding `OCCCNc1cc(-c2ccccc2)nc2cc(-c3ccc(F)cc3)nn12`, the molecule was classed as inactive.

On to `Cc1ccc(C)c(C2=NNC(=O)CC2)c1`, for which the call was inactive.

On to `Cc1cccc(C(=O)OCC(=O)N2CCN(C(=O)c3ccco3)CC2)c1O`, for which the call was inactive.

Turning to `COc1cc2nc(N3CCNCC3)nc(N)c2cc1OC`, the result was inactive.

With `OCC[n+]1c2ccccc2nc2ccc(N3CCOCC3)cc21`, the call was inactive.

On to `COc1ccc(C(C)=NOC(=O)c2c(-c3ccccc3Cl)noc2C)cc1CN1CCOCC1`, for which the call was inactive.

As for `CC(C)Oc1ccc(C(=O)CCN2CCOCC2)cc1`, the molecule was called inactive.

`Cc1c(C(O)CN2CCN(Cc3ccc4c(c3)OCO4)CC2)c2ccccc2n1C` (stereo not drawn): the call was inactive.

Consider `Brc1ccc2[nH]c3c(c2c1)CCC3`, for which the molecule was called inactive.

With `Cc1onc(-c2ccccc2)c1C(=O)NCc1ccc(F)cc1`, the outcome was inactive.

`Cc1ccc(C)c(CN2CCC(CNC(=O)Nc3ccc(Br)cc3F)CC2)c1`: the result was inactive.

For `O=C1c2cc([N+](=O)[O-])cc3cc([N+](=O)[O-])cc(c23)C(=O)N1c1ccccn1`, the result was inactive.

`CC(C)Cc1ccc(CN2CCCC(NC(=O)c3cccc(-n4cnnc4)c3)C2)cc1` (stereo not drawn): the outcome was inactive.

As to `Nc1nc(C2CC2)c(Sc2sc(N)nc2C2CC2)s1`, the molecule was called inactive.

In the case of `COc1ccc(C[C@H]2CN3C(=NC[C@H]3C)N2CCNC(=O)CCC2CCCCC2)cc1`, the outcome was inactive.

Regarding `O[C@H]1C[C@H](c2ccc(Cl)cc2)N(CC2CCCCC2)C[C@@H]1n1cc(-c2ccc(F)cc2)nn1`, the result was inactive.

As to `CCOC(=O)C1=C(NC(=S)NC(=O)c2ccccc2)c2ccccc2CC1(C)C`, the call was inactive.

Consider `Cc1ccc(NC(=S)NNC(=S)Nc2cccc(C(F)(F)F)c2)cc1`, for which the outcome was inactive.

For `Cc1sc(NC(=S)NC(=O)c2ccc(C(C)(C)C)cc2)c(C#N)c1C`, the result was inactive.

Turning to `CC(C)(C)c1ccc(C(=O)NC(=S)Nc2sc3c(c2C#N)CCC3)cc1`, the result was inactive.

As to `ClCCn1cnc2c(SCc3ccccc3Cl)ncnc21`, the molecule was called inactive.

Regarding `Cc1cccc2sc(N(CCCN(C)C)C(=O)c3ccc4ncsc4c3)nc12`, the result was inactive.

In the case of `CC1SCC(NC(=O)c2ccc(Cl)cc2)CS1` (stereo not drawn), the result was inactive.

Take `Cc1cccc2c1NC1(CCCC1)CC2C` (stereo not drawn): the outcome was inactive.

As for `C/C(CCC12CC3CC(CC(C3)C1)C2)=N\NC(N)=S`, the outcome was inactive.

Consider `CC(=O)NNc1cc(C)nc(N)n1`, for which the molecule was classed as inactive.

With `Cc1ccc(Cc2c(-c3ccc(C)cc3)nc3c4ccccc4ccn23)cc1`, the outcome was inactive.

`COCCn1c(SC(C)C(=O)Nc2ncc(Cl)cc2Cl)nc2ccccc21` (stereo not drawn): the molecule was classed as inactive.

Regarding `Cc1cc(SC(C)C(=O)Nc2ncc(Cl)cc2Cl)nc2ccccc12` (stereo not drawn), the result was inactive.

Take `O=C(CCCCN1CCCCC1)c1ccc2c(c1)Cc1ccccc1-2`: the result was inactive.

With `CCOC(=O)c1ccc(NC(=S)N(CCN(C)C)Cc2cccs2)cc1`, the result was inactive.

On to `CCc1ccccc1Nc1nc(N)nc(COC(=O)c2cccn2C)n1`, for which the molecule was classed as inactive.

As for `COc1ccc(OC)c(Nc2nc(NCCC(C)C)nc(N)c2[N+](=O)[O-])c1`, the molecule was classed as inactive.

Turning to `CCc1ccccc1Nc1nc(N)nc(COC(=O)CCC(=O)c2ccc(F)cc2)n1`, the molecule was classed as inactive.

As for `COc1ccc(Nc2ccccc2N)cc1`, the molecule was called inactive.

On to `CCOC(=O)c1c(S(=O)(=O)N2CCC(C)CC2)c(C)n(C)c1C`, for which the molecule was called inactive.
